# Where a chain is given by its changes, count along the chain named. Over roughly 16,000 sequences, “ka relative to ugcaugu” has its median near 0.0091; the highest 2% begin near 0.032. This excerpt belongs to a sample that is enriched for the highest values.
# T1: RBFOX1 RRM (Homo sapiens, UniProt Q9NWB1 109-208)
# T1 sequence: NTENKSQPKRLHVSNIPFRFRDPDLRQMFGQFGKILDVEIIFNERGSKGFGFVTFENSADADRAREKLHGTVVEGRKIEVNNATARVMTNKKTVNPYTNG
# B1: UUGUUGC (DNA:RNA)
# RNA: GGGAGACCGGAAUUCAGAUUGUCCUUGUUGCUUAAAUCCCGUCGUAGCCACCA
# DNA 1: CAATCTGAATTCCGGTCTCCC
# DNA 2: TGGTGGCTACGACGGGATT
# B2: UUGUUAG (DNA:RNA)
# RNA: B1 RNA with G30A, C31G
# DNA 1: CAATCTGAATTCCGGTCTCCC
# DNA 2: TGGTGGCTACGACGGGATT
# B3: CUGCUGC (DNA:RNA)
# RNA: B1 RNA with U25C, U28C
# DNA 1: CAATCTGAATTCCGGTCTCCC
# DNA 2: TGGTGGCTACGACGGGATT
# B4: UUGCUUG (DNA:RNA)
# RNA: B1 RNA with U28C, G30U, C31G
# DNA 1: CAATCTGAATTCCGGTCTCCC
# DNA 2: TGGTGGCTACGACGGGATT
# B5: UGCUUUU (DNA:RNA)
# RNA: B1 RNA with U26G, G27C, G30U, C31U
# DNA 1: CAATCTGAATTCCGGTCTCCC
# DNA 2: TGGTGGCTACGACGGGATT
# B6: UGCUUUG (DNA:RNA)
# RNA: B1 RNA with U26G, G27C, G30U, C31G
# DNA 1: CAATCTGAATTCCGGTCTCCC
# DNA 2: TGGTGGCTACGACGGGATT
# B7: UGCUGCU (DNA:RNA)
# RNA: B1 RNA with U26G, G27C, U29G, G30C, C31U
# DNA 1: CAATCTGAATTCCGGTCTCCC
# DNA 2: TGGTGGCTACGACGGGATT
# B8: CUGCUUG (DNA:RNA)
# RNA: B1 RNA with U25C, U28C, G30U, C31G
# DNA 1: CAATCTGAATTCCGGTCTCCC
# DNA 2: TGGTGGCTACGACGGGATT
# B9: UCCUUGC (DNA:RNA)
# RNA: B1 RNA with U26C, G27C
# DNA 1: CAATCTGAATTCCGGTCTCCC
# DNA 2: TGGTGGCTACGACGGGATT
# B10: GUGCUAG (DNA:RNA)
# RNA: B1 RNA with U25G, U28C, G30A, C31G
# DNA 1: CAATCTGAATTCCGGTCTCCC
# DNA 2: TGGTGGCTACGACGGGATT
# B11: CCCCUGC (DNA:RNA)
# RNA: B1 RNA with U25C, U26C, G27C, U28C
# DNA 1: CAATCTGAATTCCGGTCTCCC
# DNA 2: TGGTGGCTACGACGGGATT
# B12: UUGCUAG (DNA:RNA)
# RNA: B1 RNA with U28C, G30A, C31G
# DNA 1: CAATCTGAATTCCGGTCTCCC
# DNA 2: TGGTGGCTACGACGGGATT
# B13: GACGAUG (DNA:RNA)
# RNA: GGGAGACCGGAAUUCAGAUUGUCCGACGAUGUUAAAUCCCGUCGUAGCCACCA
# DNA 1: CAATCTGAATTCCGGTCTCCC
# DNA 2: TGGTGGCTACGACGGGATT
# B14: AAAUAUU (DNA:RNA)
# RNA: B13 RNA with G25A, C27A, G28U, G31U
# DNA 1: CAATCTGAATTCCGGTCTCCC
# DNA 2: TGGTGGCTACGACGGGATT
# B15: CUUGAAA (DNA:RNA)
# RNA: B13 RNA with G25C, A26U, C27U, U30A, G31A
# DNA 1: CAATCTGAATTCCGGTCTCCC
# DNA 2: TGGTGGCTACGACGGGATT
# B16: CGUUCGG (DNA:RNA)
# RNA: B1 RNA with U25C, U26G, G27U, U29C, C31G
# DNA 1: CAATCTGAATTCCGGTCTCCC
# DNA 2: TGGTGGCTACGACGGGATT
# B17: UGCUUAU (DNA:RNA)
# RNA: B1 RNA with U26G, G27C, G30A, C31U
# DNA 1: CAATCTGAATTCCGGTCTCCC
# DNA 2: TGGTGGCTACGACGGGATT
# B18: UGCUUGG (DNA:RNA)
# RNA: B1 RNA with U26G, G27C, C31G
# DNA 1: CAATCTGAATTCCGGTCTCCC
# DNA 2: TGGTGGCTACGACGGGATT
# B19: UGCUUGU (DNA:RNA)
# RNA: B1 RNA with U26G, G27C, C31U
# DNA 1: CAATCTGAATTCCGGTCTCCC
# DNA 2: TGGTGGCTACGACGGGATT
# B20: UUGGUGC (DNA:RNA)
# RNA: B1 RNA with U28G
# DNA 1: CAATCTGAATTCCGGTCTCCC
# DNA 2: TGGTGGCTACGACGGGATT
# B21: UGAUUGG (DNA:RNA)
# RNA: B1 RNA with U26G, G27A, C31G
# DNA 1: CAATCTGAATTCCGGTCTCCC
# DNA 2: TGGTGGCTACGACGGGATT
# B22: GUGCUUG (DNA:RNA)
# RNA: B13 RNA with A26U, C27G, G28C, A29U
# DNA 1: CAATCTGAATTCCGGTCTCCC
# DNA 2: TGGTGGCTACGACGGGATT
# B23: UCCGUGC (DNA:RNA)
# RNA: B1 RNA with U26C, G27C, U28G
# DNA 1: CAATCTGAATTCCGGTCTCCC
# DNA 2: TGGTGGCTACGACGGGATT
# B24: UUGCUCC (DNA:RNA)
# RNA: B1 RNA with U28C, G30C
# DNA 1: CAATCTGAATTCCGGTCTCCC
# DNA 2: TGGTGGCTACGACGGGATT
# B25: UCCUGCU (DNA:RNA)
# RNA: B1 RNA with U26C, G27C, U29G, G30C, C31U
# DNA 1: CAATCTGAATTCCGGTCTCCC
# DNA 2: TGGTGGCTACGACGGGATT
# B26: GUCGUGC (DNA:RNA)
# RNA: B1 RNA with U25G, G27C, U28G
# DNA 1: CAATCTGAATTCCGGTCTCCC
# DNA 2: TGGTGGCTACGACGGGATT
# B27: UUGCCCG (DNA:RNA)
# RNA: B1 RNA with U28C, U29C, G30C, C31G
# DNA 1: CAATCTGAATTCCGGTCTCCC
# DNA 2: TGGTGGCTACGACGGGATT
# B28: UUGCUCG (DNA:RNA)
# RNA: B1 RNA with U28C, G30C, C31G
# DNA 1: CAATCTGAATTCCGGTCTCCC
# DNA 2: TGGTGGCTACGACGGGATT
# Target: T1, RBFOX1 RRM
# Test: EMSA; HiTS-Eq, 1 nM pool, 10 min; buffer printed only for the single-RNA assays: 10 mM Tris pH 7.5, 150 mM NaCl, 3.4 mM EDTA, 0.001% NP-40, 30 C
# Details: tags: His6 N-terminal (pET28a); label: 5' 32P
# Method in brief: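 Relative association constants, normalised to the cognate motif, were derived by comparing read counts of each RNA species with those of the control reaction. The RNA sequenced was the free fraction, separated by 8% native PAGE after a 10 min equilibration in 50 µL of 1 nM 5′-radiolabelled RNA (7 randomized nucleotides) with increasing concentrations of purified wild-type or mutant RbFox RRM.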
row,Binder,binding signal
1,B1,0.0249 KA relative to UGCAUGU
2,B2,0.0257 KA relative to UGCAUGU
3,B3,0.0217 KA relative to UGCAUGU
4,B4,0.0749 KA relative to UGCAUGU
5,B5,0.0211 KA relative to UGCAUGU
6,B6,0.0377 KA relative to UGCAUGU
7,B7,0.0249 KA relative to UGCAUGU
8,B8,0.0459 KA relative to UGCAUGU
9,B9,0.0155 KA relative to UGCAUGU
10,B10,0.0307 KA relative to UGCAUGU
11,B11,0.00603 KA relative to UGCAUGU
12,B12,0.0399 KA relative to UGCAUGU
13,B13,0.0266 KA relative to UGCAUGU
14,B14,0.00092 KA relative to UGCAUGU
15,B15,0.00785 KA relative to UGCAUGU
16,B16,0.0132 KA relative to UGCAUGU
17,B17,0.0138 KA relative to UGCAUGU
18,B18,0.0481 KA relative to UGCAUGU
19,B19,0.0532 KA relative to UGCAUGU
20,B20,0.0277 KA relative to UGCAUGU
21,B21,0.0223 KA relative to UGCAUGU
22,B22,0.053 KA relative to UGCAUGU
23,B23,0.0168 KA relative to UGCAUGU
24,B24,0.0158 KA relative to UGCAUGU
25,B25,0.0144 KA relative to UGCAUGU
26,B26,0.0206 KA relative to UGCAUGU
27,B27,0.0225 KA relative to UGCAUGU
28,B28,0.0477 KA relative to UGCAUGU

# From article PMC9911399, “Two distinct binding modes provide the RNA-binding protein RbFox with extraordinary sequence specificity”
